From the supplement of paper PMC6522484
Several values for one entry are separate records, joined by “and”; a condition that tells them apart may be missing. Identical values can stand only once. Counter-ions that a name gives are not always drawn. ± gives the standard deviation of the averaged measurements.

How the values were obtained:
[1] = system: DLD1; assay: cell viability (CellTiter-Glo) relative to plate median (fraction of plate median); higher = more viable cells; conditions: 10 µM, treatment time 24 h
Method in brief: (§1)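 Kinase inhibitor library compounds were added at a final 10 µM for 24 h to colorectal cancer cells in 384-well plates, 24 h after seeding. The cells stably expressed lentiviral TCF/Wnt firefly luciferase reporters. Firefly luciferase and CellTiterGlo luminescence came from parallel plates, and each well was normalised to its plate median (webcellHTS2, additive, untransformed), averaged over two independent replicates.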

[2] = system: HCT116; assay: as above; conditions: 10 µM; treatment time 24 h; reporter: TCF4/Wnt
Method in brief: as §1

[3] = system: SW480; assay: as above; conditions: 10 µM; treatment time 24 h; reporter: 7TFP
Method in brief: as §1

[4] = system: DLD1; assay: TCF/Wnt firefly luciferase reporter signal relative to plate median (fraction of plate median); higher = higher Wnt reporter signal; conditions: 10 µM, treatment time 24 h
Method in brief: as §1

[5] = system: HCT116; assay: as above; conditions: 10 µM; treatment time 24 h; reporter: TCF4/Wnt
Method in brief: as §1

[6] = system: SW480; assay: as above; conditions: 10 µM; treatment time 24 h; reporter: 7TFP
Method in brief: as §1

Row | Compound | cell viability ([1]; reporter: 7TFP) | cell viability ([1]; reporter: TCF4/Wnt) | cell viability [2] | cell viability [3] | TCF/Wnt firefly luciferase reporter signal ([4]; reporter: 7TFP) | TCF/Wnt firefly luciferase reporter signal ([4]; reporter: TCF4/Wnt) | TCF/Wnt firefly luciferase reporter signal [5] | TCF/Wnt firefly luciferase reporter signal [6]
1 | Cc1[nH]nc2ccc(-c3cncc(OC[C@@H](N)Cc4ccccc4)c3)cc12 | 1.02 ± 0.18 | 1.17 ± 0.05 | 0.755 ± 0.036 | 1.19 ± 0.099 | 0.51 ± 0.029 | 0.189 ± 0.021 | 0.196 ± 0.047 | 0.822 ± 0.042
2 | CNC(=O)c1ccccc1Sc1ccc2c(/C=C/c3ccccn3)n[nH]c2c1 [Axitinib] | 0.9855 ± 0.0021 | 1 ± 0.052 | 0.965 ± 0.0028 | 0.906 ± 0.051 | 1.7 ± 0.057 | 1.97 ± 0.33 | 1.53 ± 0.89 | 1.36 ± 0.92
3 | COc1ccc(-c2ccc3ncc4c(c3c2)n(-c2ccc(N3CCNCC3)c(C(F)(F)F)c2)c(=O)n4C)cn1 | 0.0998 ± 0.065 | 0.116 ± 0.084 | 0.0311 ± 0.011 | 0.273 ± 0.18 | 0.0479 ± 0.0086 | 0.0791 ± 0.014 | 0.0387 ± 0.017 | 0.148 ± 0.14
4 | COc1cc(CCc2cc(NC(=O)c3ccc(N4CC(C)NC(C)C4)cc3)n[nH]2)cc(OC)c1 (stereo unspecified) | 0.967 ± 0.1 | 0.951 ± 0.04 | 1.04 ± 0.058 | 1.07 ± 0.05 | 0.794 ± 0.042 | 0.718 ± 0.011 | 0.502 ± 0.34 | 0.93 ± 0.099
5 | C[C@@H]1CCN(C(=O)CC#N)C[C@@H]1N(C)c1ncnc2[nH]ccc12 | 1.02 and 1.09 | 1.07 and 1.1 | 1.21 and 1.14 | 0.9 and 0.972 | 1.06 and 1.04 | 0.874 and 0.875 | 1.18 and 1.36 | 0.736 and 0.979
6 | Cn1cc(-c2ccc3nnc(C(F)(F)c4ccc5ncccc5c4)n3n2)cn1 | 1.14 ± 0.13 | 0.972 ± 0.11 | 1.16 ± 0.05 | 0.846 ± 0.059 | 1.35 ± 0.05 | 1.4 ± 0.32 | 1.25 ± 0.43 | 1.06 ± 0.064
7 | O=C(Cc1ccc(-c2ccc(OCCN3CCOCC3)cc2)cn1)NCc1ccccc1 | 0.891 ± 0.0014 | 1.005 ± 0.0071 | 0.745 ± 0.26 | 1.145 ± 0.0071 | 0.57 ± 0.038 | 0.908 ± 0.26 | 0.171 ± 0.0021 | 0.791 ± 0.047
8 | COc1cc(Nc2ncc(F)c(Nc3ccc4c(n3)N(COP(=O)(O)O)C(=O)C(C)(C)O4)n2)cc(OC)c1OC | 0.895 ± 0.046 | 0.896 ± 0.073 | 0.8 ± 0.055 | 0.919 ± 0.028 | 0.86 ± 0.098 | 0.919 ± 0.089 | 2.02 ± 1.6 | 0.588 ± 0.28
9 | OCCn1cc(-c2ccc3c(c2)CC/C3=N\O)c(-c2ccncc2)n1 | 1.05 ± 0.15 | 0.992 ± 0.11 | 0.979 ± 0.059 | 1.145 ± 0.0071 | 1.5 ± 0.53 | 1.45 ± 0.085 | 1.62 ± 0.45 | 1.7 ± 0.092
10 | Oc1cccc(-c2nc(N3CCOCC3)c3oc4ncccc4c3n2)c1 | 0.906 ± 0.036 | 0.917 ± 0.038 | 0.862 ± 0.15 | 1.12 ± 0.05 | 0.717 ± 0.061 | 0.954 ± 0.093 | 0.869 ± 0.012 | 1.1 ± 0.24
11 | COCCOc1ccc2c(c1)ncn2-c1ccc2cccc(N3CCC(N)CC3)c2n1 | 0.954 ± 0.11 | 1.14 ± 0.12 | 0.556 ± 0.16 | 1.05 ± 0.082 | 1.54 ± 0.16 | 2.17 ± 0.41 | 0.422 ± 0.12 | 1.71 ± 0.26
12 | CNC(=O)c1cc(COc2nnc(Nc3ccc(Cl)cc3)c3ccoc23)ccn1 [Telatinib (BAY 57-9352)] | 1.13 ± 0.23 | 0.987 ± 0.033 | 1.05 ± 0.079 | 0.972 ± 0.024 | 1.32 ± 0.05 | 1.09 ± 0.13 | 1.08 ± 0.25 | 1.08 ± 0.14
13 | O=C(NC[C@H](O)CO)c1ccncc1Nc1ccc(I)cc1F | 1.15 ± 0.078 | 1.14 ± 0.071 | 0.817 ± 0.036 | 1.14 ± 0.028 | 1.71 ± 0.46 | 1.73 ± 0.54 | 1.18 ± 0.32 | 2.17 ± 0.11
14 | CCS(=O)(=O)Nc1ccc2c(c1)/C(=C(/Nc1ccc(CN3CCCCC3)cc1)c1ccccc1)C(=O)N2 [Hesperadin] | 1.08 ± 0.13 | 1.14 ± 0.085 | 0.556 ± 0.2 | 0.873 ± 0.15 | 0.765 ± 0.36 | 0.902 ± 0.11 | 0.492 ± 0.031 | 0.557 ± 0.16
15 | O=C(Nc1c[nH]nc1-c1nc2ccc(CN3CCOCC3)cc2[nH]1)NC1CC1 | 0.842 ± 0.038 | 0.817 ± 0.022 | 0.566 ± 0.1 | 1.02 ± 0.14 | 0.865 ± 0.018 | 1.575 ± 0.0071 | 0.189 ± 0.0099 | 0.84 ± 0.052
16 | O=c1cc(-c2cccc3c2Sc2ccccc2S3)oc(N2CCOCC2)c1 | 1.02 ± 0.1 | 0.999 ± 0.03 | 1.11 ± 0.035 | 0.875 ± 0.0042 | 1.42 ± 0.13 | 1.18 ± 0.13 | 1.6 ± 0.4 | 1.18 ± 0.13
17 | Clc1ccc(Nc2nnc(Cc3ccncc3)c3ccccc23)cc1 [Vatalanib dihydrochloride (PTK787)] | 0.9675 ± 0.0021 | 0.978 ± 0.011 | 1.08 ± 0.13 | 0.925 ± 0.011 | 0.852 ± 0.038 | 0.965 ± 0.13 | 0.899 ± 0.11 | 0.957 ± 0.089
18 | CN1CCN(CCOc2cc(OC3CCOCC3)c3c(Nc4c(Cl)ccc5c4OCO5)ncnc3c2)CC1 [Saracatinib (AZD0530)] | 0.936 ± 0.048 | 0.874 ± 0.066 | 0.968 ± 0.0042 | 1.03 ± 0.047 | 0.824 ± 0.12 | 0.879 ± 0.036 | 0.799 ± 0.25 | 0.613 ± 0.32
19 | CNC(=O)c1ccccc1Nc1nc(Nc2ccc(N3CCOCC3)cc2OC)ncc1Cl | 0.8225 ± 0.00071 | 0.933 ± 0.069 | 0.895 ± 0.049 | 1.02 ± 0.073 | 0.638 ± 0.0099 | 0.823 ± 0.17 | 1.22 ± 0.28 | 1.08 ± 0.014
20 | CCc1cccc(CC)c1NC(=O)N1Cc2[nH]nc(NC(=O)c3ccc(N4CCN(C)CC4)cc3)c2C1 | 1.05 ± 0.2 | 1.055 ± 0.0071 | 0.954 ± 0.093 | 1.1 ± 0.078 | 1.26 ± 0.014 | 1.09 ± 0.057 | 0.996 ± 0.19 | 0.794 ± 0.039
21 | C[C@@H](Oc1cc(-c2cnn(C3CCNCC3)c2)cnc1N)c1c(Cl)ccc(F)c1Cl | 0.882 ± 0.067 | 1.04 ± 0.042 | 0.674 ± 0.1 | 0.996 ± 0.048 | 0.833 ± 0.16 | 0.831 ± 0.077 | 0.978 ± 0.29 | 0.682 ± 0.15
22 | NC(=O)c1ccc(N(C(N)=O)c2c(F)cccc2F)nc1-c1ccc(F)cc1F | 0.966 ± 0.016 | 1.045 ± 0.0071 | 1.13 ± 0.085 | 0.91 ± 0.025 | 0.904 ± 0.019 | 0.756 ± 0.0014 | 0.921 ± 0.071 | 0.752 ± 0.08
